Measurements: ChEMBL document CHEMBL4808148, “HDAC6 screening dataset using tau-based substrate in an enzymatic assay yields selective inhibitors and activators” (2021)
Out of some 5,600 compounds screened, about 390 (7%) showed an effect of 50% or more. The sample as a whole holds a higher share of strong results than the screen did. Starred links: 1 amine or outer side, 2 acyl side, 3 side chain; linkers in the order of their positions; H or OH if unused. Positions of bridges follow the written chain, without caps; N, C: chain ends. Non-standard residues stand in square brackets, D forms with d. Residues, ends and D or L forms follow the SMILES beside them. *: point of attachment. pTerphenylCO(4''-OnC5H11) = CCCCCOc1ccc(-c2ccc(-c3ccc(C(=O)*)cc3)cc2)cc1; Orn(4R-OH,5R-OH) = O=C([C@H](C[C@@H](O)[C@@H](O)N[*:3])N[*:1])[*:2]; hTyr(3S-OH,4S-OH) = N[C@H](C(=O)O)[C@H](O)[C@@H](O)c1ccc(O)cc1; Pro(3S-OH,4S-Me) = C[C@H]1CN[C@H](C(=O)O)[C@H]1O; Hyp = O=C(O)[C@@H]1C[C@@H](O)CN1

Biological target: T1, Protein deacetylase HDAC6 (Homo sapiens) (UniProt Q9UBN7)
T1 sequence (whole entry): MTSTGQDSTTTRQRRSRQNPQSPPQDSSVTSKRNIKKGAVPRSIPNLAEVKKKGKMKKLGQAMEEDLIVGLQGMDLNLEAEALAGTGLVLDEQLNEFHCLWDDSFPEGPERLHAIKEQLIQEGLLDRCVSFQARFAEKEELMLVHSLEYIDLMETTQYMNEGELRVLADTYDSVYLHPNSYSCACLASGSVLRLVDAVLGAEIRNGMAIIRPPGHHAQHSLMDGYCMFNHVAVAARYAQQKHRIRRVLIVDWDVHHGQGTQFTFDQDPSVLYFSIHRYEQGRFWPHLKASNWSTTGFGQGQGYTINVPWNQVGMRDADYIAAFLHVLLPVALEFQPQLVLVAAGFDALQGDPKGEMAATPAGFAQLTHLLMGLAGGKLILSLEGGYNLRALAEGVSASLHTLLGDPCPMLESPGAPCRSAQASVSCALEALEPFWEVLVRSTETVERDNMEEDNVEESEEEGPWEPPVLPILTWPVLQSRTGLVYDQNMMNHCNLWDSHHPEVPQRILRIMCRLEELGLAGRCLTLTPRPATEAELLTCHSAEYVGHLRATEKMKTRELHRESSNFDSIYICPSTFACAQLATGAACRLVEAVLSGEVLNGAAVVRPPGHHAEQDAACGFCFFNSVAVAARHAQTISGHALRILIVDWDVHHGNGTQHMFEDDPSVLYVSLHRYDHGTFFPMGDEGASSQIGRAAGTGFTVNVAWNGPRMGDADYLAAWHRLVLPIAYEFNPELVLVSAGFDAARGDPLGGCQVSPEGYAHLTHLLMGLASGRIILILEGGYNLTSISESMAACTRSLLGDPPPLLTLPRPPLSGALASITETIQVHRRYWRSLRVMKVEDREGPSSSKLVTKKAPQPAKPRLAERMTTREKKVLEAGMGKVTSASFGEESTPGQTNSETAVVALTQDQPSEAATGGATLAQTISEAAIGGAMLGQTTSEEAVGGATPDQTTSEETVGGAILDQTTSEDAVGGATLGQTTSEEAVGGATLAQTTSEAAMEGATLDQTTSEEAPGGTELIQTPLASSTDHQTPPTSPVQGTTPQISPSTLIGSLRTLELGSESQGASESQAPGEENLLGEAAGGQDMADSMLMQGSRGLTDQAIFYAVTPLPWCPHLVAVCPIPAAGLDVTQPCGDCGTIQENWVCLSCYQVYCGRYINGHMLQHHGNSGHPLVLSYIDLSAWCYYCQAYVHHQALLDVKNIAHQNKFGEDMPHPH
Conditions: at 10 µM

Row | Structure (SMILES) | inhibition [%]
1 | COc1cc(-c2ccc(/N=N/c3ccc4c(S(=O)(=O)O)cc(S(=O)(=O)O)c(N)c4c3O)c(OC)c2)ccc1/N=N/c1ccc2c(S(=O)(=O)O)cc(S(=O)(=O)O)c(N)c2c1O | 69.8
2 | Cc1cc(Nc2cc(C)c(C#N)c(N[C@@H](C)CCCC(C)(C)O)n2)n[nH]1 | 27.9
3 | C[C@H](N)C(=O)N[C@@H](CCC(N)=O)C(=O)O (H-Ala-Gln-OH) | -3.39
4 | CC(=O)NS(=O)(=O)c1ccc(NC(=O)c2ccccc2C(=O)O)cc1 | -8.72
5 | O=C(O)c1ccccc1C(=O)Nc1ccc(-c2ccccc2)cc1 | 68
6 | O=C1NC(=O)/C(=C\c2ccc(-c3ccc(F)cc3)o2)S1 | 60.3
7 | CS(=O)(=O)c1ccc(-c2cnc(N)c(C(=O)Nc3ccccc3)n2)cc1 | 6.2
8 | Cc1cc(-c2cc(OC(=O)c3ccccc3)ccc2Cl)cc2nnc(Nc3ccc(OCCN4CCCC4)cc3)nc12 | -4.96
9 | CCc1noc(C)c1-c1[nH]c2ccccc2c1C(O)CN(C)C (centres undefined) | 3.93
10 | CCCCCOc1ccc(-c2ccc(-c3ccc(C(=O)N[C@H]4C[C@@H](O)[C@@H](O)NC(=O)[C@@H]5[C@@H](O)[C@@H](C)CN5C(=O)[C@H]([C@@H](C)O)NC(=O)[C@H]([C@H](O)[C@@H](O)c5ccc(O)cc5)NC(=O)[C@@H]5C[C@@H](O)CN5C(=O)[C@H]([C@@H](C)O)NC4=O)cc3)cc2)cc1 ({pTerphenylCO(4''-OnC5H11)}-[Orn(4R-OH,5R-OH)]T[Hyp][hTyr(3S-OH,4S-OH)]T[Pro(3S-OH,4S-Me)]; lactam 1-C) | 16.9
11 | O=C(O)c1ccccc1S | 17.6
12 | NS(=O)(=O)c1ccc2c(c1)C1C=CCC1C(c1ccc(Br)cc1)N2 (centres undefined) | 8.71
13 | O=C(CNC(=O)c1ccc(Cl)cc1)NO | 42.6
14 | Cc1ccc(-n2nc(C(C)(C)C)cc2NC(=O)NCc2cc(F)ccc2Oc2ccc3c(cnn3CCO)c2)cc1 | 30.6
15 | Cc1nc(-c2cccnc2)sc1C(=O)Nc1ccccc1-c1cn2c(CN3CCOCC3)csc2n1 | 11.9
16 | CCOC(=O)c1ccccc1OC(N)=O | 7.12
17 | Cc1ccnc2c1CCCC2C(N)=S (centres undefined) | -0.81
18 | O=C(O[C@@H]1Cc2c(O)cc(O)cc2O[C@@H]1c1cc(O)c(O)c(O)c1)c1cc(O)c(O)c(O)c1 | 11.9
19 | CC(CN(C)C)CN1c2ccccc2Sc2ccc(C#N)cc21 (centres undefined) | 7.25
20 | CC(=O)O[C@@H]1CC[C@@]2(C)[C@@H](CC[C@]3(C)[C@@H]2C(=O)C=C2[C@@H]4[C@@H](C)[C@H](C)CC[C@]4(C)CC[C@]23C)[C@@]1(C)C(=O)O | -8.47
21 | OC(CNc1ccccc1)Cn1c2ccc(Br)cc2c2cc(Br)ccc21 (centres undefined) | -9.16
22 | Cc1ccc(C23CNCC2C3)cc1 (centres undefined) | -3.02
23 | CN(C)c1ccc(C(=O)NCCCCCCC(=O)NO)cc1 | 102
24 | COc1ccc(N2CCOCC2)c2sc(NC(=O)N3CCC(C)(O)CC3)nc12 | 2.18
25 | CS(=O)(=O)c1ccc(-c2cn3ccccc3n2)cc1 | 99.6

Row | Structure (SMILES) | inhibition [%]
26 | O=[N+]([O-])c1ccc(Cl)c([N+](=O)[O-])c1 | 15.2
27 | COc1cc(C(=O)NCCCCCC(=O)O)cc(OC)c1OC | 0.73
28 | CN1c2c(oc(=O)n(-c3ccccn3)c2=O)-c2ccccc2S1(=O)=O | 16.6
29 | Cc1cc2c(F)c(Oc3ncnn4cc(OC[C@@H](C)OC(=O)[C@H](C)N)c(C)c34)ccc2[nH]1 | 48.1
30 | Cc1cc(NC(=O)C(c2ccccc2)N2CCCc3ccccc32)no1 (centres undefined) | 6.26
31 | CCN(CC)CCOc1ccccc1C(=O)CCc1ccccc1 | 2.33
32 | CN(C)CCCSc1ccccc1NC(=O)/C=C/c1ccccc1 | 97.2
33 | [O-][n+]1ccccc1S | 22.8
34 | CC(=O)[C@]1(N)Cc2c(O)c3c(c(O)c2[C@@H](O[C@H]2C[C@H](O)[C@H](O)CO2)C1)C(=O)c1ccccc1C3=O | 18.4
35 | O=C1C2CC=CCC2C(=O)N1SC(Cl)(Cl)Cl (centres undefined) | 59.5
36 | COc1cc2c(Oc3ccc4[nH]c(C)cc4c3F)ccnc2cc1OCC1(N)CC1 | 54.9
37 | O=C1c2ccccc2CCC1CNCCc1ccc(O)cc1 (centres undefined) | 4.32
38 | O=C1C[C@@H](c2ccc(O)cc2)Oc2cc(O)cc(O)c21 | 73.8
39 | FCc1ccc(OCCOc2ccc(Cl)cc2Cl)c(Cl)n1 | 61.7
40 | O=C1C2CC3CC1CC(O)(C3)C2 | 26.7
41 | COc1cc(O)c(C(=O)c2ccccc2)cc1S(=O)(=O)O | -4.32
42 | O=C(Oc1ccccc1)c1ccccc1O | 77.2
43 | COc1cc(O)cc([C@@H]2CC(=O)c3c(O)cc(O[C@@H]4O[C@H](CO)[C@@H](O)[C@H](O)[C@H]4O[C@@H]4O[C@@H](C)[C@H](O)[C@@H](O)[C@H]4O)cc3O2)c1 | 5.67
44 | Cc1oc(=O)oc1COC(=O)C1=C([C@H]2CCCO2)S[C@@H]2[C@@H]([C@@H](C)O)C(=O)N12 | 31.1
45 | CN(C)[C@@H]1CCc2[nH]c3ccc(NC(=O)c4ccc(F)cc4)cc3c2C1 | 6.78
46 | Cc1cccc2c1CC[C@H](CN1CCC(c3c(Cl)cccc3Cl)CC1)C[C@@H]2O | -4.44
47 | CN1C(=O)N(c2ccc(C#N)c(C(F)(F)F)c2)C(=O)[C@]1(CO)c1ccccc1 | 40.5
48 | CCOc1c2c(c(OCC)c3ccccc13)C(=O)N(c1ccc(CC(=O)NS(=O)(=O)c3ccccc3)cc1)C2 | 3.49
49 | O=C(OCCO)c1ccccc1O | 5.24
